These molecules were tested against Hexose transporter 1 (Plasmodium falciparum) (UniProt O97467) (assay: ST_JUDE_LEISH: Cytotoxicity at 2uM final concentration against transgenic Leishmania Mexicana promastigotes LmPfHT that are glucose transport deficient and complemented with the Plasmodium falciparum hexose transporter. Activity is measured by DNA content using SYBR green in vitro).
Format: functional

Going from `CN(Cc1ccccc1)C1CCCN(c2cc(NC(=O)c3ccc(F)cc3)ccn2)C1` (configuration not stated) to `O=C(Nc1ccc(OC2CCN(Cc3ccc(F)cc3)CC2)c(Cl)c1)c1ccsc1`, the inhibition rises from -2.04% to 2.64%.

Compared with `CN1CCN(c2ccc(Nc3nccc(-c4cnn5ncccc45)n3)cc2Cl)CC1`, `Cc1ccc(NC(=O)c2cccc(CN3CCCN(CC4CCCCC4)CC3)c2)cc1F` is lower in inhibition: 95.1% for the first, 0.26% for the second.

Going from `CN/C(=N\O)NCCN(C)C` to `CC1(C)NC(N)=NC(=N)N1OCCCOc1ccc(N)cc1`, the inhibition falls from 4.18% to -0.16%.

First: COc1ccc2nc(-c3cc(-c4ccc(NC(C)=O)cc4)cnc3N)[nH]c2c1
Second: COc1ccc2ncc(F)c(CCN3CC[C@@H](CNCc4ccc5c(c4C)OCCO5)C3)c2n1
The inhibition of the first is lower: 4.61% for the first, 35.3% for the second.

`CCOC(=O)c1c(NC(NC(=O)c2ccc(C(C)(C)C)cc2)C(Cl)(Cl)Cl)sc2c1CCCC2` (configuration not stated) showed an inhibition of 8.72%.

The molecules below were run against Glucose transporter (Leishmania mexicana) (UniProt O61059) (assay: ST_JUDE_LEISH: Cytotoxicity at 2uM final concentration against transgenic Leishmania Mexicana promastigotes LmGT2 that are glucose transport deficient and complemented with the L. Mexicana glucose transporter 2. Activity is measured by DNA content using SYBR green in vitro).
Format: functional

First: CCCCCCN1CCCN(Cc2cccc(NC(=O)c3cc4ccccc4s3)c2)CC1
Second: Cc1ccc(NC(=O)c2ccc(CN3CCCN(Cc4cccc(C#N)c4)CC3)cc2)cc1F
The inhibition of the first is lower: 0.46% for the first, 2.02% for the second.

Going from `CCN1CCN(c2ccc(Nc3c4ccccc4nc4ccccc34)cc2)CC1` to `CN(Cc1ccccc1)C1CCCN(c2cc(NC(=O)c3ccc(F)cc3)ccn2)C1` (configuration not stated), the inhibition falls from 2.24% to 0.07%.

Compared with `O=C(NCCCCNCC(Cc1cccc(O)c1)c1ccccc1)c1ccc(NC(=O)c2ccc(Cl)cc2)cc1` (configuration not stated), `CC(=O)Nc1cccc(C(=O)Nc2ccc(-c3ccc(-c4nc5cccc(C)c5[nH]4)s3)cc2)c1` is higher in inhibition: -1.18% for the first, 0.04% for the second.

First: C=CCOc1cccc2c1CCN(CCN1CCC(NC(=O)c3ccc(-c4ccc(Cl)cc4)cc3)CC1)C2
Second: CCc1ccc(C2CCN(CCCCNC(=O)c3ccc(-c4ccc(C#N)cc4)cc3)CC2)c(OCCO)c1
The inhibition of the first is higher: 9.23% for the first, 1.5% for the second.

Compared with `CCCc1cc(OC)c(C[C@@H]2c3cc(O)c(Cl)cc3CCN2C)cc1OC`, `COc1cc(C(=O)NC2CC(C)(C)NC(C)(C)C2)ccc1-c1cc2cc(Cl)c(Cl)cc2[nH]1` is lower in inhibition: 3% for the first, 2.02% for the second.

Going from `O=[N+]([O-])c1c(O)nc2c(c1O)CCC2` to `CCCCCCCCc1c(C)nc(C)c(I)c1O`, the inhibition falls from 4.11% to -2.61%.

Going from `CC(Oc1ccc(Cl)cc1)C(=O)N(C)C1CCN(CCCCCNC(=O)/C=C/c2ccc(Cl)c(Cl)c2)CC1` (configuration not stated) to `O=C(/C=C/c1ccc(Cl)cc1)NCCCCCN1CCCN(C(=O)Nc2ccc(Cl)c(C(F)(F)F)c2)CC1`, the inhibition rises from 1.95% to 2.81%.

Going from `CC(Nc1nncc(-c2cccc(F)c2)n1)c1ccc(F)cc1` (configuration not stated) to `Cc1cc(C(F)(F)F)n2nc(C(=O)N(C)Cc3cncn3Cc3ccc(F)cc3)cc2n1`, the inhibition falls from 10.7% to 1.49%.

Compared with `OC(c1nnc(S)n1-c1ccccc1)C(O)c1nnc(S)n1-c1ccccc1` (configuration not stated), `CS(=O)(=O)N(c1ccc(F)cc1)c1cc(C(=O)N[C@@H](Cc2ccccc2)[C@H](O)CNCc2cccc(C(F)(F)F)c2)cc(N2CCCC2=O)c1` is lower in inhibition: 10% for the first, -1.53% for the second.

Compared with `Cc1onc(-c2ccccc2Cl)c1C(=O)Nc1cc(Cl)c(Cl)cc1Cl`, `Cc1noc(-c2ccc3c(c2)CCN(CCC2CCC(NC(=O)c4cc5ccccc5[nH]4)CC2)CC3)n1` (configuration not stated) is lower in inhibition: 4.95% for the first, 1.98% for the second.

First: CCC(C)(CC)C(=O)n1ncc2c3c(N)nc(N)nc3ccc21
Second: CCC1(CC)N=C(N)N=C(N)C1c1ccc(Cl)c(Cl)c1 (configuration not stated)
The inhibition of the first is higher: 58.6% for the first, 0.44% for the second.

Going from `O=C(Nc1ccc2c(c1)CCN2C1CCN(Cc2cccc(C(F)(F)F)c2)C1)c1ccco1` (configuration not stated) to `CC(C)c1ccc(O)cc1Nc1ccnc2ccc(C(F)(F)F)cc12`, the inhibition falls from -0.47% to -0.66%.

Going from `Cc1c(Cn2ncc(N3CC(C)NC(C)C3)c(Cl)c2=O)cccc1NC(=O)Nc1ccc(-c2ccccc2)cc1` (configuration not stated) to `COc1ccc(CC(=O)Nc2ccc(-c3cccc(-c4nc5cccc(C)c5[nH]4)c3)cc2)cc1O`, the inhibition rises from 5.17% to 5.34%.

Compared with `CCOc1c(CNCCCNc2nc3ccccc3[nH]2)cc(Br)cc1OC`, `Cc1cccc2nc(-c3ccc(-c4cccc(CNCc5ccc(CN)cc5)c4)s3)[nH]c12` is higher in inhibition: 4.2% for the first, 4.55% for the second.

Compared with `CC1(C)NC(N)=NC(=N)N1OCc1cccc(Cl)c1Cl`, `CN(CCN)Cc1ccc(-c2ccc(-c3nc4cc(C(F)(F)F)ccc4[nH]3)s2)cc1` is higher in inhibition: 2.46% for the first, 11.4% for the second.

First: CC(C)[C@H]1CC[C@H](C)C[C@@H]1OC(=O)N[C@@H](Cc1ccc(O)cc1)C(=O)NC1CCN(Cc2ccc(OCCCN(C)C)cc2)C1 (some centres not stated)
Second: Cc1cc(C)c2nc(N3CCC(C(=O)NCCCN4CCC(N5CCCCC5)CC4)CC3)sc2c1
The inhibition of the first is higher: 3.06% for the first, 0.65% for the second.

With `CN1CCN(c2ccc(Nc3nccc(-c4cnn5ncccc45)n3)cc2Cl)CC1` the inhibition was 83.8%.

Source: ChEMBL document CHEMBL3433997, “St. Jude Leishmania screening dataset” (2016)
